Assay outcomes: PubChem, National Center for Advancing Translational Sciences (NCATS)
Most compounds without a hit are left out; they make up all but 17% or so of the library.
TGFb inhibitor = blocks TGF-b signaling. AID 588855. 1.2% of 410,000 active. HepG2 CAGA-GFP TGF-b/SMAD3 reporter, GFP fluorescence, 18 h; TGF-beta stimulated, 500 pg/mL final. Potency, µM (top dose mostly 46.1 µM), for inactives: at the top dose activity, negative = inhibition, actives largely listed as inhibitors; note: % is set by controls: 0 for no effect and ±100 for the full control effect; nearly all actives have a fitted effect of over 65% in size
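Cell-based qHTS in HEPG2 carrying a CAGA-GFP Smad reporter; compounds added before 500 pg/mL final TGF-beta, 18 h incubation at 37 degrees C, GFP fluorescence quantified per cell by imaging cytometry.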
HepG2 viability = HepG2 cytotoxicity, counter-screen for TGF-b inhibitors | AID 588856 | Potency, µM (series often up to 46.1 µM), for the others: at the top dose activity change, negative = cytotoxicity, hits mostly cytotoxic | 0.76% of 410,000 active | HepG2 CAGA-GFP viability, ATP luminescence, 18 h
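CellTiter-Glo luminescence gave cytotoxicity after 18 hours at 37 degrees C. The cells were HepG2 CAGA-GFP in 1% FBS DMEM, stimulated with 500 pg/mL TGF-beta after compound addition. %Activity was normalised to no-cell wells (complete cell-killing) and DMSO (no toxicity), and curves were fitted and classified.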
TDP1 cell CPT = growth inhibition of DT40 Tdp1-/-;hTDP1 cells with camptothecin (screen for TDP1 inhibitors). Potency, µM (top dose mostly 46.2 µM), for inactives: at the highest dose activity change, negative = growth inhibition, actives largely listed as inhibitors. chicken DT40 Tdp1-/-;hTDP1 cells + 20 nM CPT, ATP luminescence, 48 h. 12% of 420,000 active; note: % is set by controls: 0 for no effect and ±100 for the full control effect; nearly all actives have a fitted effect of over 55% in size
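Chicken DT40 Tdp1-/- cells stably complemented with human TDP1 were seeded at 400 cells/well in medium containing 20 nM camptothecin, exposed to pin-transferred compounds, and grown at 37 °C for at least 48 hr. Viability was read as ATP luminescence.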
DT40 TDP1 no CPT = qHTS for Inhibitors of human tyrosyl-DNA phosphodiesterase 1 (TDP1): qHTS in cells in absence of CPT | DT40 Tdp1-/- hTDP1 cells, no CPT, ATP luminescence, 48 h | Potency, µM (doses to about 46.2 µM), for inactives: top-dose activity change, negative = growth inhibition, actives largely listed as inhibitors | 15% of 420,000 active | AID 686978, 2013; note: % is set by controls: 0 for no effect and ±100 for the full control effect; nearly all actives have a fitted effect of over 55% in size
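Stably hTDP1-transfected Tdp1-null chicken DT40 cells were treated with library compounds minus camptothecin and grown for at least 48 hr at 37 °C, after which cellular ATP was quantified by luminescence.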
ATXN2 expr inh = reduces ATXN2 reporter expression in HEK-293 cells; HEK-293 ATXN2-luciferase reporter, luminescence, 24 h; Potency, µM (top dose mostly 57 µM), without a hit: at the top dose activity change, negative = inhibition, usual class: inhibitors; 0.72% of 360,000 active; AID 1745845; note: % is set by controls: 0 for no effect and ±100 for the full control effect; nearly all actives have a fitted effect of over 55% in size
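ATXN2-luciferase reporter cells (luciferase flanked by upstream and downstream ATXN2 gene portions) were treated 24 h at 37 °C with compounds at up to 57 uM. SteadyGlo luminescence gave expression; GF-AFC fluorescence gave viability.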
ATXN viability = reduces viability in counter-screen for ATXN expression inhibitors | 0.49% of 400,000 active | S2 cells (HEK-293 line with an ATXN2-luciferase reporter) viability, CellTiter-Fluor protease fluorescence, 24 h | Potency, µM (highest dose often 56.7 µM), hits mostly cytotoxic; note: nearly all actives have a fitted effect of over 40% in size
Numbers without * were called inactive; i = inactive; ? = inconclusive; . = no result shown; [ ] = dose if it differs, or a comment. Calls come from the whole dose curve; as a rule, active = well fitted curve in the direction sought with a large enough effect; inconclusive = small, poorly fitted or top-dose-only effect, or another doubt; inactive = no such curve, though single readings can be large; an effect the other way counts as inactive or inconclusive. Potency is the fitted concentration of half-maximal effect.

SMILES	TGFb inhibitor	HepG2 viability	TDP1 cell CPT	DT40 TDP1 no CPT	ATXN2 expr inh	ATXN viability
O=C(NCc1cccc(C(F)(F)F)c1)C1CC(c2c(Cl)cccc2Cl)=NO1 (stereo not given)	?	-8.2%	16.4µM*	16.4µM*	-30.0%	?
CC/C(C)=N/N1C(=O)c2ccccc2NC1(C)CC (stereo not given)	-0.4%	9.0%	17.4%	2.6%	32.0%	i
CCCCC1CCC(C(=O)N(C)CC(=O)Nc2cccc(OC)c2)CC1 (stereo not given)	-26.9%	3.9%	-7.2%	?	.	?
CC(C)CN1CCC(=O)N(CCOc2ccccc2)CC1	-3.9%	-19.3%	-1.1%	0.5%	38.5%	i
CCn1c(=O)cc(SCC(=O)N2CCN(c3ccccn3)CC2)c2ccccc21	-0.8%	-9.8%	2.1%	?	65.6%	i
CN(C(=O)COC(=O)c1ccc(=O)n(Cc2ccccc2)n1)C1CCCCC1	20.4%	4.3%	-16.9%	6.7%	1.6%	i
CCOCCCNC(=O)c1ccc(/C=C2\Oc3ccccc3N(C)C2=O)cc1	4.6%	0.7%	?	-20.7%	-6.1%	i
O=C(CC1N=C2c3ccccc3N=C(SCc3ccccc3Cl)N2C1=O)NC1CCCCC1 (stereo not given)	?	-16.8%	9.2µM*	11.6µM*	.	.
CCc1cccc(C)c1NS(=O)(=O)c1ccc(-n2cccn2)cc1	?	-23.2%	16.4µM*	25.9µM*	-18.5%	?
COc1ccc(C(=O)COC(=O)c2ccc(OC)c(OC)c2)cc1OC	-28.1%	-14.7%	-9.3%	-23.6%	-5.6%	i
Cc1ccc(OCc2nc3ccccc3n2C(C(=O)NC(C)(C)C)c2ccncc2)cc1 (stereo not given)	.	.	-6.2%	1.7%	.	.
O=C(Nc1nnc(C2CC2)o1)c1ccc(S(=O)(=O)N2CCCCC2)cc1	?	-41.7%	?	?	-21.2%	i
CC(=O)c1cccc(NC(=O)Cn2cc(C(=O)c3cccc(Cl)c3)c(=O)c3ccc(C)nc32)c1	-13.1%	0.0%	-1.8%	-1.0%	-12.9%	i
COc1ccc(NC(=O)CSc2nc(O)c(C/C=C/c3ccccc3)c(=O)[nH]2)cc1	2.4%	-14.7%	-1.8%	-28.0%	-6.1%	i
C=C(C)Cn1c(=O)c2c(nc3n2CCCN3CCc2ccccc2)n(C)c1=O	-9.3%	-13.9%	?	13µM*	-15.0%	i
COc1ccc(COCC(O)CN2CCc3ccccc3C2)cc1OC (stereo not given)	-10.4%	-2.7%	7.0%	-5.4%	5.2%	i
CC1S/C(=N/N=C/c2ccco2)N(Cc2ccccc2)C1=O (stereo not given)	-7.5%	-13.7%	?	9.2µM*	.	i
Cc1ccc(C2c3c(oc4ccccc4c3=O)C(=O)N2c2ccc(C)cn2)cc1 (stereo not given)	0.9%	3.0%	14.6%	-9.9%	.	.
Cc1ccsc1CCN1C(=O)N(c2ccc(F)cc2)C(=O)C1CC(=O)Nc1ccccc1 (stereo not given)	-22.5%	-6.5%	?	23.1µM*	-16.4%	?
CC(C)(C)c1ccc2c(c1)OC(C(=O)N/N=C/c1ccc([N+](=O)[O-])o1)CO2 (stereo not given)	-10.3%	-33.6%	16.4µM*	11.6µM*	-19.8%	i
CCN(CC(=O)NC(C)(C)C)C(=O)CCl	-10.0%	-0.4%	20.6µM*	13µM*	9.9%	?
CC(C)C1Cc2ccccc2-c2[nH]c(=S)[nH]c(=O)c21 (stereo not given)	3.5%	9.6%	0.1%	6.1%	17.1%	i
NC(=O)CC(NC(=O)c1ccccc1)c1ccc(NCc2ccc(F)cc2)c([N+](=O)[O-])c1 (stereo not given)	-20.2%	-13.9%	18.4µM*	?	-20.8%	i
